# Measured values as given in ChEMBL document CHEMBL1857833, “Screening and optimization of specific chemical series against human African Trypanosomiasis (HAT)”.
# In all, about 4,400 compounds went through this assay and about 390 (8.9%) showed an effect of 50% or more. This is one part of a sample in which strong results are shown more often than they occur.
# System: Trypanosoma brucei
# Test: DNDI: Inhibition of Human African Trypanosomiasis, SBRI 427, in vitro at 2 ug.mL-1
# Assay type: functional
row,SMILES,% inhibition [%]
1,CCN(CC)CCN(CC)Cc1coc(-c2ccc(OC)cc2)n1,14
2,O/N=C(\NC1CCCC1)c1ccc(Oc2cccc3c2CCCC3)nc1,97
3,Cc1cccc(N2CCN(Cc3coc(-c4ccccc4Cl)n3)CC2C)c1 (configuration not stated),-10
4,Cc1ccc(Oc2nc(C)ccc2/C(=N/O)N2CCSC2)c(C)c1,26
5,COc1cccc(Oc2ccc(/C(=N/O)Nc3ccc(C(C)C)cc3)cn2)c1,-4
6,O/N=C(\NCc1cccs1)c1ccc(Oc2ccc3ccccc3c2)nc1,-9
7,CCCN(CCC)Cc1coc(-c2cccs2)n1,22
8,COc1ccc(Oc2nc(C)ccc2/C(=N/O)N2CCCc3ccccc32)cc1,11
9,CSc1ccc(Oc2nc(C)ccc2/C(=N/O)N2CCSCC2)cc1C,12
10,Cc1ccc(/C(=N/O)N(C)Cc2ccco2)c(Oc2cccnc2)n1,13
11,CN(Cc1coc(-c2ccco2)n1)C1CCCCC1,11
12,CCOc1cccc(-c2nc(CNCCc3cccc(OC)c3)co2)c1,8
13,Fc1ccc(-c2nc(CN(Cc3ccccn3)Cc3ccccn3)co2)cc1,48
14,CN(/C(=N\O)c1cccnc1OCc1cccc(F)c1)C1CCCCC1,-3
15,FC(F)(F)c1ccc(CNCc2coc(-c3cccs3)n2)cc1,-6
16,COc1ccccc1CN/C(=N\O)c1ccc(C)nc1Oc1ccc(C)cc1OC,11
17,Cc1ccc(/C(=N/O)N2CCN(C)CC2)c(Oc2cc(Cl)ccc2Cl)n1,5
18,Cc1cccc(-c2nc(CN(Cc3ccccn3)Cc3ccccn3)co2)c1,63
19,COCCN(/C(=N\O)c1ccc(C)nc1Oc1ccc(SC)c(C)c1)C(C)C,9
20,Cc1ccc(-c2nc(CN3CCC(N4CCCC4)CC3)co2)cc1,60
21,Cc1ccc(/C(=N/O)N2CC=CC2)c(OCc2cccc(F)c2)n1,-19
22,COc1ccccc1Oc1ncccc1/C(=N/O)NCc1ccco1,27

row,SMILES,% inhibition [%]
1,CCCCN(CC)Cc1coc(-c2ccccc2Cl)n1,19
2,Cc1ccc(/C(=N/O)NCCN2CCCC2)c(OCc2cccc(F)c2)n1,-12
3,Cc1ccc(/C(=N/O)NCc2ccc(C)o2)c(OCc2ccccc2F)n1,18
4,COCC(C)N/C(=N\O)c1ccc(C)nc1Oc1ccc(SC)c(C)c1 (configuration not stated),-10
5,FC(F)(F)Oc1ccc(CNCc2coc(-c3ccc(Br)cc3)n2)cc1,8
6,COc1cc(-c2nc(CNCc3cccnc3)co2)cc(OC)c1OC,25
7,CC(C)(C)CN/C(=N\O)c1ccc(Oc2cc(Cl)ccc2Cl)nc1,99
8,Cc1cccc(-c2nc(Cn3ccnc3)co2)c1,15
9,Cc1ccccc1NCc1coc(-c2ccccc2F)n1,-5
10,O/N=C(\NC1CCN(Cc2ccccc2)C1)c1cccnc1Oc1ccccc1Cl (configuration not stated),2
11,CSc1ccc(Oc2nc(C)ccc2/C(=N/O)N2CCN(C3CCCC3)CC2)cc1C,13
12,Cc1ccc(Oc2ncccc2/C(=N/O)NCC(C)C)c2c1CCC2,100
13,O/N=C(\NCC1CC1)c1ccc(Oc2cccc3c2CCCC3)nc1,77
14,CCC(CC)N/C(=N\O)c1ccc(C)nc1Oc1ccc(F)c(Cl)c1,100
15,c1coc(-c2nc(CNC3CCc4ccccc43)co2)c1 (configuration not stated),17
16,N/C(=N\O)c1ccnc(Oc2cc(Cl)ccc2Cl)c1,20
17,CCOc1ccccc1CNCc1coc(-c2cccs2)n1,-4
18,Cc1ccc(-c2nc(Cn3ccnc3C(C)C)co2)cc1,39
19,O/N=C(\NCC1CCCCC1)c1cccnc1Oc1ccc(Cl)cc1,98
20,Cc1nccn1/C(=N\O)c1cccnc1Oc1ccccc1,10
21,Cc1ccc(Oc2ncccc2/C(=N/O)NCc2cccs2)c2c1CCC2,99
22,Cc1ccc(-c2nc(CNCc3ccc(C)o3)co2)cc1,-7

row,SMILES,% inhibition [%]
1,Cc1ccc(/C(=N/O)N2CCCCC2)c(Oc2ccc(F)cc2)n1,24
2,Cc1ccc(C)c(N2CCN(Cc3coc(-c4ccc(O)cc4)n3)CC2)c1,9
3,COCCN/C(=N\O)c1cccnc1Oc1cccc(C)c1C,0
4,O/N=C(\NCc1cccnc1)c1cccnc1OCC1CCCCC1,6
5,COc1ccc(N2CCN(Cc3coc(-c4ccc(F)cc4)n3)CC2)cc1,-1
6,Cc1ccc(/C(=N/O)NC2CCC(C)CC2)c(Oc2ccc3oc4ccccc4c3c2)n1 (configuration not stated),3
7,COc1cccc(CN/C(=N\O)c2cccnc2Oc2c(F)cccc2F)c1,17
8,CCCN(CC)Cc1coc(-c2cccc(OCC)c2)n1,20
9,COc1ccc(CNCc2coc(-c3cccc(F)c3)n2)cc1OC,13
10,Brc1ccccc1-c1nc(CNC2CCc3ccccc32)co1 (configuration not stated),7
11,O/N=C(\NCc1c(F)cccc1F)c1ccnc(Oc2cccc3c2CCCC3)c1,37
12,Cc1cc(C)cc(CN/C(=N\O)c2ccnc(Oc3cccc4ccc(C)nc34)c2)c1,18
13,Cc1cc(Oc2ccc(/C(=N/O)NCc3cc(F)ccc3F)cn2)cc(C(C)C)c1,-14
14,CC(NCc1coc(-c2ccc(C(F)(F)F)cc2)n1)c1ccccc1 (configuration not stated),2
15,Cc1ccc(/C(=N/O)N2CCCCC2)c(Oc2ccc(-n3ccnc3)cc2)n1,12
16,CC1CCCN1/C(=N\O)c1cccnc1Oc1ccc(Cl)cc1 (configuration not stated),-13
17,O/N=C(\NCc1ccccc1)c1ccnc(Oc2ccc(F)c(Cl)c2)c1,24
18,Cc1ccccc1-c1nc(CNC[C@@H]2CCCO2)co1,-1
19,Brc1ccccc1-c1nc(CNC23C[C@H]4C[C@@H](C2)C[C@@H](C3)C4)co1,48
20,Cc1cc(NCc2coc(-c3ccc(Cl)cc3Cl)n2)n(-c2ccccc2)n1,-4
21,O/N=C(/c1ccc(Oc2ccc(-n3ccnc3)cc2)nc1)N1CC=CC1,16
22,Cc1ccc(/C(=N/O)NC2CCC2)c(Oc2ccc3oc4ccccc4c3c2)n1,101

row,SMILES,% inhibition [%]
1,COc1ccc(Oc2ncccc2/C(=N/O)NCCN2CCOCC2)cc1,-10
2,CCOc1ccccc1CN/C(=N\O)c1ccc(C)nc1Oc1ccc(C)cc1,67
3,CC1=NCCN1/C(=N\O)c1cccnc1Oc1cccc(C(F)(F)F)c1,2
4,Cc1ccccc1-c1nc(CN(C)C2CCN(C)CC2)co1,28
5,COc1ccc(Oc2ncccc2/C(=N/O)NCc2ccncc2)cc1,-2
6,Cc1ccc(/C(=N/O)NCCC2CCCN2C)c(OCc2ccccc2)n1 (configuration not stated),22
7,CCN(Cc1ccccc1)Cc1coc(-c2cc(OC)c(OC)c(OC)c2)n1,-20
8,O=C(C1CCCO1)N1CCN(Cc2coc(-c3ccc(C(F)(F)F)cc3)n2)CC1 (configuration not stated),4
9,CCOc1ccccc1CN/C(=N\O)c1ccc(Oc2ccc(C)cc2OC)nc1,25
10,CN(/C(=N\O)c1ccc(Oc2ccc3oc4ccccc4c3c2)nc1)C1CCCCC1,22
11,O/N=C(\NCC1CCCO1)c1cccnc1Oc1c(F)c(F)cc(F)c1F (configuration not stated),1
12,O/N=C(\NCC1CCCCC1)c1ccnc(Oc2cccc3c2CCCC3)c1,96
13,CN(Cc1coc(-c2ccc(C(F)(F)F)cc2)n1)C1CCN(Cc2ccccc2)C1 (configuration not stated),0
14,C[C@@H]1C(NCc2coc(-c3cccc(F)c3)n2)C[C@H]2C[C@@H]1C2(C)C (some centres not stated),90
15,CCc1ccc(Oc2ncccc2/C(=N/O)N2CCN(C)CC2)cc1,-4
16,Cc1ccc(Oc2cc(/C(=N/O)NCc3cccs3)ccn2)c2c1CCC2,3
17,Cc1ccc(-c2nc(CN(C)c3cccc(C)c3)co2)cc1,21
18,COc1ccc(-c2nc(CNc3cc(C(C)(C)C)nn3C)co2)cc1,7
19,O=c1c(Cl)cn(Cc2coc(-c3ccc(C(F)(F)F)cc3)n2)cc1Cl,-5
20,Fc1cccc(-c2nc(CN3CCC4CCCCC4C3)co2)c1 (configuration not stated),0
21,CCOc1ccccc1CN/C(=N\O)c1cccnc1Oc1ccccc1SC,100
22,CCC(C)(C)N/C(=N\O)c1ccc(Oc2cc(C)cc(C(C)C)c2)nc1,91

row,SMILES,% inhibition [%]
1,CN(Cc1coc(-c2ccc(O)cc2)n1)C(c1ccccc1)c1ccccc1,-30
2,COc1cc(C)ccc1Oc1nc(C)ccc1/C(=N/O)NC1CCCC1,-8
3,COCC(C)N/C(=N\O)c1ccc(Oc2cc(C)cc(C(C)C)c2)nc1 (configuration not stated),18
4,COc1ccc(-c2nc(CN3CCCCCC3)co2)cc1,18
5,C#CCNCc1coc(-c2ccc(OC)cc2)n1,-25
6,Cc1ccc(N(C)Cc2coc(-c3cccc4ccccc34)n2)cc1,6
7,CC1CCC(N/C(=N\O)c2ccc(Oc3cccc4ccccc34)nc2)CC1 (configuration not stated),19
8,Cc1ccc(/C(=N/O)NC(C)C)c(Oc2ccc(F)c(F)c2)n1,4
9,O/N=C(/c1cccnc1Oc1cccc(C(F)(F)F)c1)N1CCN(C2CCCC2)CC1,85
10,CC1CCCN1Cc1coc(-c2cccc3ccccc23)n1 (configuration not stated),39
11,FC(F)(F)c1ccc(-c2nc(CNc3ccc(Oc4ccccc4)cc3)co2)cc1,4
12,COc1cccc(-c2nc(CN3CCOCC3)co2)c1,35
13,Cc1cccc(-c2nc(Cn3cc(C=O)nc3C)co2)c1,1
14,Cc1ccccc1-c1nc(CNCC(C)(C)CN(C)C)co1,-8
15,COc1ccc(NCc2coc(-c3cccc(F)c3)n2)cc1,14
16,CN(C)CCCNCc1coc(-c2ccc(F)cc2)n1,73
17,Cc1ccc(/C(=N/O)NC(C)C)c(Oc2cccc(C(C)C)c2)n1,7
18,CCOc1ccc(-c2nc(CNC3CCCCCC3)co2)cc1,20
19,Cc1ccc(/C(=N/O)N2CCCN(C)CC2)c(Oc2cc(Cl)ccc2Cl)n1,55
